# High-throughput results deposited in PubChem BioAssay by several laboratories.
# Rows were chosen to be rich in hits. Some 4.2% of all compounds tested hit in one or more screens of this group.
# tim10-1 inh = tim10-1 yeast growth inhibition | AID 463190 | 330,000 compounds, 2.2% hits | S. cerevisiae tim10-1 ts strain growth, BacTiter-Glo, 24 h | inhibition, % at 20 µM;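 active means inhibition of at least 40%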;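 further: mutant grown at 25 °C; 0% = DMSO wells with yeast and 100% = wells holding no yeast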
# NLRP3 yeast inh = blocks the NALP3 inflammasome reconstituted in yeast; Yeast reconstituted NLRP3/ASC/caspase-1, beta-gal luminescence, 24 h; inhibition, % at 10 µM; 330,000 compounds, 0.39% hits;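 active means inhibition of 50% or more; inactive means inhibition below 50%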;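 further: plate controls were induced DMSO wells for no effect and uninduced yeast grown without galactose for full effect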
# NALP1 inh = blocks the NALP1 inflammasome reconstituted in yeast; S. cerevisiae NALP1/ASC/caspase-1 growth, X-gal OD620, 72 h; inhibition, % at 10 µM; 280,000 compounds, 0.61% hits; in the data active means inhibition mostly above about 24%, no sharp cut-off; inactive means mostly below about 32%
# TIM10 inh = inhibits growth of TIM10 yeast strain | S. cerevisiae TIM10 strain growth, BacTiter-Glo luminescence, 24 h | inhibition, % at 10 µM | 330,000 compounds, 1.4% hits | AID 463195;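 active means inhibition of 40% or more at the single tested concentration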;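 further: wild-type TIM10 isogenic control strain grown at permissive 25 °C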
# V-ATPase pHluor = alters yeast V-ATPase proton transport. response, % at 10 µM. 350,000 compounds, 0.37% hits. S. cerevisiae, pHLuorin cytosolic pH fluorescence; in the data active means response mostly above about 7.3%, no sharp cut-off; inactive means mostly below about 5.4%; further: actives read high
# tim23-1 inh = growth inhibitors of tim23-1 mutant yeast. S. cerevisiae tim23-1 growth, BacTiter-Glo luminescence, 24 h. inhibition, % at 20 µM. 330,000 compounds, 1.3% hits. AID 463212;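 active means growth inhibition of the mutant yeast at or above 50%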;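 further: temperature-sensitive mutant grown at 25 °C; plate controls were DMSO-treated mutant yeast for no effect and medium wells lacking yeast for full effect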
# tim23-1 conf = confirmation of tim23-1 mutant yeast growth inhibitors; shares compounds with tim23-1 inh; inhibition, % at 20 µM; S. cerevisiae tim23-1 growth, BacTiter-Glo luminescence, 24 h; 4,400 compounds, 83% hits;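 active means inhibition above about 39% in either of two replicate wells at 20 µM, limit read from the data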;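 further: temperature-sensitive tim23-1 mutant grown at 25 °C; 0% = DMSO wells with yeast and 100% = medium wells without yeast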
# Numbers without * were called inactive; nt = no result given.
SMILES,tim10-1 inh,NLRP3 yeast inh,NALP1 inh,TIM10 inh,V-ATPase pHluor,tim23-1 inh,tim23-1 conf
Cc1csc2nc(O)c(C(=O)NC3CCCCC3C)c(=O)n12 (configuration not stated),30,-6,nt,23,0,67*,44*
C#CCOCCOCCOCCNc1nc(N2CCN(C(=O)CCCCCCCCCCNC(=O)[C@H]([C@@H](C)CC)n3cc(CCCCN=C(N)N)nn3)CC2)nc(N2CCN(C(=O)CCCCCCCCCCNC(=O)[C@H](CCCCN)n3cc(C)nn3)CC2)n1,36,17,nt,12,nt,58*,41*
CCc1nc2c(cnn2-c2ccc(F)cc2)c(=O)n1-c1ccc(N2CCC(C)CC2)cc1,12,11,-3,29,4,5,nt
CC(=O)NCCc1ccc(-c2csc(NC(=O)C3CC(=O)N(C4CCCC4)C3)n2)cc1 (configuration not stated),-11,12,nt,-4,-2,-9,nt
O=[N+]([O-])c1cccc(NC(=S)N2CCc3ccccc3C2)c1,29,23,15,34,1,52*,55*
Cc1ccc(S(=O)(=O)N/N=C/C(C)(C)CO)cc1,-23,19,22,-17,3,-11,nt
Clc1ccc(OCCCN2CCc3ccccc3C2)c(Br)c1,-37,37,3,-15,3,3,nt
CCN1C(=O)/C(=C2\SC(N3CCOCC3)=NC2=O)c2ccccc21,9,3,-3,-8,4,-13,nt
O=C(C1=C(O)C(=O)N(c2ncccn2)C1c1ccc(Cl)c(Cl)c1)c1ccco1 (configuration not stated),14,5,5,20,-2,58*,41*
Cc1cc(C(=O)N/N=C\c2cc(C(C)(C)C)ccc2O)n[nH]1,33,19,-1,21,2,56*,55*
Oc1cccc(/C=N/Nc2cccc3cccnc23)c1,10,31,4,15,-5,53*,63*
Nc1nc(-c2ccccc2)cs1,4,20,18,2,2,15,nt
O=C1c2cccc3cccc(c23)C(=O)N1c1nccs1,8,-5,11,5,3,-4,nt
Cc1ccc(C2CC(c3cccs3)=NN2C(=O)CCl)cc1 (configuration not stated),25,31,-12,35,1,64*,-29
O=c1[nH]c(-c2ccco2)nc2sc3c(c12)CCCC3,32,4,15,28,1,50*,48*
COc1ccc(C)cc1NC(=O)c1nn(-c2ccccc2)cc1OC,0,33,22,-6,-7,55*,68*
Cc1ccc(-c2nn(-c3ccccc3)cc2NC(=O)CCl)cc1,36,22,14,29,2,65*,44*
Cc1cc(Cl)ccc1OCC(=O)OCC(=O)NCCNC(=O)COC(=O)COc1ccc(Cl)cc1C,nt,nt,nt,nt,1,nt,nt
O=C(Nc1ccc(C(=O)O)cc1)/C(=C\c1ccc2c(c1)OCO2)NC(=O)c1ccc(Br)o1,4,10,-8,0,1,11,nt
O=C(c1ccc2ccccc2n1)N1CCN(S(=O)(=O)c2ccc(Cl)cc2)CC1,27,15,nt,22,-3,50*,36
N#C/C(=N\Nc1ccc(Cl)cc1)C(=N)N1CCCCCC1,6,16,-6,-2,3,6,nt
CCCCNC1=CC(=O)C(=O)c2ccccc21,-3,9,7,22,-3,55*,56*
COc1cc2c(c(OC)c1OC)-c1ccc(NC(=O)c3ccccc3)c(=O)cc1[C@@H](NC(C)=O)CC2,31,16,7,4,0,22,nt
COc1cc(N2C(=O)C=CC2=O)ccc1N1C(=O)C=CC1=O,nt,nt,nt,nt,10,nt,nt
O=C(O)c1cscc1-c1cccc2ccccc12,nt,nt,nt,nt,-3,nt,nt
CCC(CC)C(=O)Nc1c(C(=O)N2CCN(c3ccccc3)CC2)oc2ccccc12,39,7,22,28,3,51*,42*
CN(C)c1ccc(/C=C/C(=O)c2c(O)c3ccccc3oc2=O)cc1,-2,16,nt,13,8,19,nt
COc1cccc(C2CC(c3ccccc3Cl)Nc3ncnn32)c1 (configuration not stated),nt,nt,nt,nt,0,nt,nt
Cc1cccc(/C=c2\s/c(=C\C(=O)C(C)(C)C)[nH]c2=O)c1,25,11,-5,10,0,50*,54*
